Laboratory results: the supplement of paper PMC6555819

Experiments:
Test in all cases: PBM binding z-score (relative to random genomic background probes); higher = stronger binding; sequences stand for … in GC…GCGATTGACAGCGTAGAATGAAGG
[1] = test system: FXR:RXRa (NR concentration 270 nM, RXRa partner concentration 90 nM)
Summary of the method: (§1)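 On custom Agilent 4×180K arrays, double-stranded probes with 34-nt variable regions carried direct-repeat seeds, single-nucleotide variants, half-site ablations or random human genomic background. Ligand-free nuclear receptor dimers were applied for 1 h, and binding was read with antibodies against each partner (one per run). Binding z-scores come from regression-normalized fluorescence, with the random background probes as reference.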

[2] = test system: LXRa:RXRa (NR concentration 270 nM, RXRa partner concentration 90 nM)
Summary of the method: as §1

[3] = test system: LXRa homodimer (NR concentration 270 nM)
Summary of the method: as §1

[4] = test system: LXRb:RXRa (NR concentration 270 nM, RXRa partner concentration 90 nM)
Summary of the method: as §1

[5] = test system: LXRb homodimer (NR concentration 270 nM)
Summary of the method: as §1

[6] = test system: PPARa:RXRa (NR concentration 270 nM, RXRa partner concentration 90 nM)
Summary of the method: as §1

[7] = test system: PPARg:RXRa (NR concentration 180 nM, RXRa partner concentration 90 nM)
Summary of the method: as §1

[8] = test system: PPARg:RXRa 270nM:90nM, anti-RXR (NR concentration 270 nM, RXRa partner concentration 90 nM)
Summary of the method: as §1

[9] = test system: PPARg:RXRa 30nM:10nM, anti-RXR (NR concentration 30 nM, RXRa partner concentration 10 nM)
Summary of the method: as §1

[10] = test system: PPARg:RXRa 90nM:30nM, anti-RXR (NR concentration 90 nM, RXRa partner concentration 30 nM)
Summary of the method: as §1

[11] = test system: PPARg:RXRa DBDmut IVT, anti-RXR (DBD mutation: RXRa K156A/R161A, NR concentration 270 nM, RXRa partner concentration 90 nM)
Summary of the method: as §1

[12] = test system: PPARg:RXRa IVT, anti-PPARg (NR concentration 270 nM, RXRa partner concentration 90 nM)
Summary of the method: as §1

[13] = test system: PPARg DBDmut:RXRa IVT, anti-PPARg (DBD mutation: PPARg1 K132A/R137A, NR concentration 270 nM, RXRa partner concentration 90 nM)
Summary of the method: as §1

[14] = test system: PPARg DBDmut IVT, anti-PPARg (DBD mutation: PPARg1 K132A/R137A, NR concentration 270 nM)
Summary of the method: as §1

[15] = test system: PPARg homodimer (NR concentration 180 nM)
Summary of the method: as §1

[16] = test system: PXR:RXRa (NR concentration 270 nM, RXRa partner concentration 90 nM)
Summary of the method: as §1

[17] = test system: PXR homodimer (NR concentration 270 nM)
Summary of the method: as §1

[18] = test system: RARa:RXR (NR concentration 270 nM, RXRa partner concentration 90 nM)
Summary of the method: as §1

[19] = test system: RARa homodimer (NR concentration 270 nM)
Summary of the method: as §1

[20] = test system: RARb:RXRa (NR concentration 270 nM, RXRa partner concentration 90 nM)
Summary of the method: as §1

Sequence | PBM binding z-score [1] | PBM binding z-score [2] | PBM binding z-score [3] | PBM binding z-score [4] | PBM binding z-score [5] | PBM binding z-score [6] | PBM binding z-score [7] | PBM binding z-score [8] | PBM binding z-score [9] | PBM binding z-score [10] | PBM binding z-score [11] | PBM binding z-score [12] | PBM binding z-score [13] | PBM binding z-score [14] | PBM binding z-score [15] | PBM binding z-score [16] | PBM binding z-score [17] | PBM binding z-score [18] | PBM binding z-score [19] | PBM binding z-score [20]
AGTAAAAGTTCAGGACGAGGTAACGTAAAGCACG | 3.83 | 3.28 | 1.42 | 1.75 | 0.493 | 2.63 | 1.81 | 2.14 | 0.671 | 1.29 | -0.481 | 0.814 | 0.943 | 1.31 | 1.74 | 2.71 | 1.45 | 2.39 | 0.986 | 3.85
CCGACTGGGACATAAGGTTACCATAAGCCAGCCC | 0.338 | 2.04 | 0.14 | 0.621 | -0.915 | 1.21 | 1.61 | 2.59 | 0.545 | 1.96 | 1.57 | 0.909 | -1.05 | -1.68 | 0.314 | 0.0588 | -0.0723 | 0.922 | -0.0116 | 1.05
AATACAGGGTCATTGTAGGCCAGAGTACGCACAG | 7.11 | 6.93 | 3.2 | 5.09 | 1.47 | 5.93 | 6.15 | 5.54 | 2.4 | 4.29 | 2.56 | 4.77 | 1.99 | 0.86 | 2.91 | 4.83 | 0.912 | 4.54 | 0.607 | 4.19
TCTTGAAGATCAATAGAGGTTAAGAAAGTGCGCT | 1.21 | 3.88 | 0.18 | 1.99 | -0.548 | 1.79 | -0.0471 | 1.56 | 2.76 | 2.46 | 1.44 | 0.203 | 0.527 | 0.485 | -0.0803 | 3.15 | 0.215 | 1.81 | -0.211 | 0.913
TCTAGTTGATCACGGAGGTCACACACGACGGGTA | 2.88 | 3.08 | 1.8 | 3.27 | 0.399 | 3.76 | 2.09 | 3.19 | 3.41 | 2.99 | 1.39 | 2.26 | 0.727 | 1.1 | 2.02 | 4.29 | 1.44 | 4.94 | 0.922 | 3.24
ATCTCTAGGTAACCAAGGTCAGTGAATGCCGAAC | 1.59 | 2.3 | 1.46 | 1.91 | 0.895 | 2.72 | 1.79 | 1.92 | 0.476 | 1.39 | 4.04 | 3.81 | 1.28 | 1.3 | 1.93 | 2.47 | 1.21 | 2.26 | 2.02 | 2.7
